Data on 17 molecules can be found in PubChem BioAssay (EPA / NIEHS).

Experiment [1] addresses rat Monoamine Oxidase, MAO-B, Peripheral (MAOBP), Maob (gene 25750) (UniProt P19643). The experiment can be described thus: NVS_ENZ_rMAOBP: NovaScreen (NVS) Enzymatic Assay for rat Monoamine Oxidase, MAO-B, Peripheral (MAOBP) (AID 2283242).
The target in experiment [2] is sheep Cyclooxygenase-1 (Cox1), PTGS1 (gene 443551) (UniProt P05979). The experiment can be described thus: NVS_ENZ_oCOX1: NovaScreen (NVS) Enzymatic Assay for sheep Cyclooxygenase-1 (Cox1) (AID 2283239).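 Further: actives reduce cyclooxygenase activity so potencies are for inhibitors.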 In short, it runs like this:
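COX1 from ovine seminal vesicles, activity read colorimetrically about 0.66 h after dosing. Primary screen in duplicate at 25 uM; actives retested in concentration series; loss of signal fitted versus DMSO.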

Experiment [3] has as its target rat Constitutive Nitric Oxide Synthase (CNOS), Nos1 (gene 24598) (UniProt P29476). The experiment in a line: NVS_ENZ_rCNOS: NovaScreen (NVS) Enzymatic Assay for rat Constitutive Nitric Oxide Synthase (CNOS) (AID 2283236). Put shortly:
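Enzyme activity in rat brain membrane preparation, read 1 h after dosing by filter-based radiometric scintillation counting. Primary screen in duplicate at 25 uM; actives (e.g., ≥30% inhibition) then run in concentration-response up to 50 uM.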

Experiment [4] addresses rat Adenylate Cyclase, Forskolin Stimulated, Adcy5 (gene 64532) (UniProt Q04400). The experiment in a line: NVS_ENZ_rACFSKBinding: NovaScreen (NVS) Enzymatic Assay for rat Adenylate Cyclase, Forskolin Stimulated (AID 2283232). Put shortly:
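Rat forebrain membrane preparation, cell-free, read 1 h after dosing by filter-based scintillation counting. Primary screen in duplicate at 25 uM; actives (e.g. ≥30% inhibition) rerun in concentration-response up to 50 uM; fit versus DMSO.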

The target of experiment [5] is rat Acetylcholinesterase (AChE), Ache (gene 83817) (UniProt P37136). The experiment can be described thus: NVS_ENZ_rAChE: NovaScreen (NVS) Enzymatic Assay for rat Acetylcholinesterase (AChE) (AID 2283233). Put shortly:
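Rat brain membrane acetylcholinesterase activity measured colorimetrically 0.33 h after compound addition, loss of signal relative to DMSO. Primary screen in duplicate at 25 uM; actives re-run as concentration-response with 50 uM top concentration.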

The target in experiment [6] is rat Monoamine Oxidase, MAO-B, Central (MAOBC), Maob (gene 25750) (UniProt P19643). The experiment in a line: NVS_ENZ_rMAOBC: NovaScreen (NVS) Enzymatic Assay for rat Monoamine Oxidase, MAO-B, Central (MAOBC) (AID 2283238). How it is done: NVS_ENZ_rMAOBC is a biochemical, single-readout assay that uses extracted gene-proteins from Rat brain in a tissue-based cell-free assay. Measurements were taken 1.17 hours after chemical dosing in a 96-well plate.NVS_ENZ_rMAOBC is one of one assay component(s) measured or calculated from the NVS_ENZ_rMAOBC assay. It is designed to make measurements of enzyme activity, a form of enzyme reporter, as detected with scintillation counting signals by Lysate-based radiodetection technology.Data from the assay component NVS_ENZ_rMAOBC was analyzed into 1 assay endpoint. This assay endpoint, NVS_ENZ_rMAOBC, was analyzed in the positive analysis fitting direction relative to DMSO as the negative control and baseline of activity. Using a type of enzyme reporter, loss-of-signal activity can be used to understand changes in the enzymatic activity as they relate to the gene Maob. Furthermore, this assay endpoint can be referred to as a primary readout, because this assay has produced multiple assay endpoints where this one serves a enzymatic activity function. To generalize the intended target to other relatable targets, this assay endpoint is annotated to the oxidoreductase intended target family, where the subfamily is monoamine oxidase.
(§1) Binding assays used specific radioligands (tritiated, iodinated) with non-radioactive competitive displacement ligands in agonist or antagonist protocols (as indicated) and various reference compounds and inhibitors to titrate specific binding to receptors and transporters. Most enzyme assays (CYPs, kinases, phosphatases, proteases, HDACs) used recombinant protein and specific substrates (fluorescence mostly, some colorimetric and radioactive) and inhibitors, followed by a biochemical separation of substrate and product. All assays for the biochemical HTS were initially run in duplicate at a single concentration (10 uM for CYP450 assays and 25 uM for all others). Assay-chemical combinations meeting a pre-defined threshold (e.g., 30% inhibition and other criteria defined below) were then run in singleton concentration-response format with maximum concentration of 20 uM for CYPs and 50 uM for all others. Each assay was run with positive and negative controls, and concurrent controls on every plate. The follow-up (secondary) screen tested active chemical-pairs in concentration series, as well as a few additional assays not tested in the primary screen, some selected negative inactives, and several cases re-run in the concentration series for confirmatory purposes.

Experiment [7] deals with rat Monoamine Oxidase, MAO-A, Central (MAOAC), gene 29253. The experiment can be described thus: NVS_ENZ_rMAOAC: NovaScreen (NVS) Enzymatic Assay for rat Monoamine Oxidase, MAO-A, Central (MAOAC) (AID 2283243).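 Further: potency refers to inhibition seen as signal drop below DMSO baseline.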 Put shortly: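 Steps: rat brain protein extract dosed with test chemical (25 uM, duplicate, primary); incubated 1.5 h; radiolabelled product separated from substrate and counted. Signal loss versus DMSO scored as inhibition.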

Experiment [8] has as its target rat Catechol-O-Methyl Transferase (COMT), Comt (gene 24267) (UniProt P22734). The experiment can be described thus: NVS_ENZ_rCOMT: NovaScreen (NVS) Enzymatic Assay for rat Catechol-O-Methyl Transferase (COMT) (AID 2283235). In short, it runs like this:
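Cell-free enzyme activity with protein extracted from rat dorsal striatum, measured by HPLC with absorbance detection. Compounds screened at 25 uM in duplicate; actives then run in concentration-response up to 50 uM, loss of signal versus DMSO.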

Experiment [9] relates to bovine Angiotensin II Receptor Type 2 (AT2), gene 407157. The experiment in a line: NVS_GPCR_bAT2: NovaScreen (NVS) G Protein-Coupled Receptor Assay for bovine Angiotensin II Receptor Type 2 (AT2) (AID 2283240). Put shortly: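 Radioligand displacement on bovine cerebellar membranes, 1 hour incubation, filter-based scintillation counting; loss of signal vs DMSO. Duplicate single-point screen at 25 uM, then concentration-response to 50 uM maximum.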

The target in experiment [10] is bovine Dopamine Receptor (DR), Non-selective Binding, DRD1 (gene 281125) (UniProt Q95136). The experiment can be described thus: NVS_GPCR_bDR_NonSelective: NovaScreen (NVS) G Protein-Coupled Receptor Assay for bovine Dopamine Receptor (DR), Non-selective Binding (AID 2283241). How it is done: NVS_GPCR_bDR_NonSelective is a biochemical, single-readout assay that uses extracted gene-proteins from Bovine striatal membranes in a tissue-based cell-free assay. Measurements were taken 1 hour after chemical dosing in a 48-well plate.NVS_GPCR_bDR_NonSelective is one of one assay component(s) measured or calculated from the NVS_GPCR_bDR_NonSelective assay. It is designed to make measurements of radioligand binding, a form of binding reporter, as detected with scintillation counting signals by Filter-based radiodetection technology.Data from the assay component NVS_GPCR_bDR_NonSelective was analyzed into 1 assay endpoint. This assay endpoint, NVS_GPCR_bDR_NonSelective, was analyzed in the positive analysis fitting direction relative to DMSO as the negative control and baseline of activity. Using a type of binding reporter, loss-of-signal activity can be used to understand changes in the binding as they relate to the gene DRD1. Furthermore, this assay endpoint can be referred to as a primary readout, because the performed assay has only produced 1 assay endpoint. To generalize the intended target to other relatable targets, this assay endpoint is annotated to the gpcr intended target family, where the subfamily is rhodopsin-like receptor.
as §1, with “Assay-chemical combinations meeting a pre-defined threshold (e.g., 30% inhibition and other criteria defined below) were then run in singleton concentration-response format with maximum concentration of 20 uM for CYPs and 50 uM for all others.” left out

Molecules are shown by their SMILES. Results filed as inconclusive are left out. Calls of active or inactive are those of the source. How the source made its calls: active means hit-call score of the fitted dose curve at least 0.9, where 1 is the maximum; inconclusive means response in the unintended direction; inactive means score below 0.9.

Sequence of rat Monoamine Oxidase, MAO-B, Central (MAOBC), Maob (gene 25750) (P19643 whole entry, looked up): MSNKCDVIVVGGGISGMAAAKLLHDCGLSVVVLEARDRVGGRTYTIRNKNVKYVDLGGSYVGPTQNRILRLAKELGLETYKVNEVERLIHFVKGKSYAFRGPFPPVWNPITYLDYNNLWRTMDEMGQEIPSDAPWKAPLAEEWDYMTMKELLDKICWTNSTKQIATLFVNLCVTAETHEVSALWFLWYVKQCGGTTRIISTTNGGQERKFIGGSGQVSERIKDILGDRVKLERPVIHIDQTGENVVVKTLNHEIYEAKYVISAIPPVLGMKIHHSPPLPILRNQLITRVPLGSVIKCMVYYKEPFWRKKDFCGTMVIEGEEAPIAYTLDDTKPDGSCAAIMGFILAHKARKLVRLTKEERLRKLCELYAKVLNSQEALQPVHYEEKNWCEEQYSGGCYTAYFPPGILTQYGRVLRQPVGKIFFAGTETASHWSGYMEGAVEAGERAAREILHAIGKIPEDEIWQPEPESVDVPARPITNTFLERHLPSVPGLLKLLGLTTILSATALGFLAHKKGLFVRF
Sequence of rat Monoamine Oxidase, MAO-B, Peripheral (MAOBP), Maob (gene 25750) (P19643 whole entry, looked up): as above
Sequence of rat Acetylcholinesterase (AChE), Ache (gene 83817) (P37136 whole entry, looked up): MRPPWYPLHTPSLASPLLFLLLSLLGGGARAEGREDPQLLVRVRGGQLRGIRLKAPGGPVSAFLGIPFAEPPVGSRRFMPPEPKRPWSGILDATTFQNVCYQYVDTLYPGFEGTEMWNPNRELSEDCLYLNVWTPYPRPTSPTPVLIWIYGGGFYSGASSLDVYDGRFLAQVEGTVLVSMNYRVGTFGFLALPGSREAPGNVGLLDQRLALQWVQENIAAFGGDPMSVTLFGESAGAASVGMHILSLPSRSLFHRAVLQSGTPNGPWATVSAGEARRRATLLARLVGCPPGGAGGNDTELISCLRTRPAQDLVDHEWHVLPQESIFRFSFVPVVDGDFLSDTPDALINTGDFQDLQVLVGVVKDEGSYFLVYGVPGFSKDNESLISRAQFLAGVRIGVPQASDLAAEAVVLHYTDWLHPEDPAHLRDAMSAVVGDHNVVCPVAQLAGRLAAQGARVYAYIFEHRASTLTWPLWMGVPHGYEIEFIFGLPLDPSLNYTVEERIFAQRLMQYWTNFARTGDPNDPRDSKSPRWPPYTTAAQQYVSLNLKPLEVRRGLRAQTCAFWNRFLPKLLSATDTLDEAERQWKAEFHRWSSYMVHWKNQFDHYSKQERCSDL
Sequence of rat Constitutive Nitric Oxide Synthase (CNOS), Nos1 (gene 24598) (P29476 whole entry, looked up): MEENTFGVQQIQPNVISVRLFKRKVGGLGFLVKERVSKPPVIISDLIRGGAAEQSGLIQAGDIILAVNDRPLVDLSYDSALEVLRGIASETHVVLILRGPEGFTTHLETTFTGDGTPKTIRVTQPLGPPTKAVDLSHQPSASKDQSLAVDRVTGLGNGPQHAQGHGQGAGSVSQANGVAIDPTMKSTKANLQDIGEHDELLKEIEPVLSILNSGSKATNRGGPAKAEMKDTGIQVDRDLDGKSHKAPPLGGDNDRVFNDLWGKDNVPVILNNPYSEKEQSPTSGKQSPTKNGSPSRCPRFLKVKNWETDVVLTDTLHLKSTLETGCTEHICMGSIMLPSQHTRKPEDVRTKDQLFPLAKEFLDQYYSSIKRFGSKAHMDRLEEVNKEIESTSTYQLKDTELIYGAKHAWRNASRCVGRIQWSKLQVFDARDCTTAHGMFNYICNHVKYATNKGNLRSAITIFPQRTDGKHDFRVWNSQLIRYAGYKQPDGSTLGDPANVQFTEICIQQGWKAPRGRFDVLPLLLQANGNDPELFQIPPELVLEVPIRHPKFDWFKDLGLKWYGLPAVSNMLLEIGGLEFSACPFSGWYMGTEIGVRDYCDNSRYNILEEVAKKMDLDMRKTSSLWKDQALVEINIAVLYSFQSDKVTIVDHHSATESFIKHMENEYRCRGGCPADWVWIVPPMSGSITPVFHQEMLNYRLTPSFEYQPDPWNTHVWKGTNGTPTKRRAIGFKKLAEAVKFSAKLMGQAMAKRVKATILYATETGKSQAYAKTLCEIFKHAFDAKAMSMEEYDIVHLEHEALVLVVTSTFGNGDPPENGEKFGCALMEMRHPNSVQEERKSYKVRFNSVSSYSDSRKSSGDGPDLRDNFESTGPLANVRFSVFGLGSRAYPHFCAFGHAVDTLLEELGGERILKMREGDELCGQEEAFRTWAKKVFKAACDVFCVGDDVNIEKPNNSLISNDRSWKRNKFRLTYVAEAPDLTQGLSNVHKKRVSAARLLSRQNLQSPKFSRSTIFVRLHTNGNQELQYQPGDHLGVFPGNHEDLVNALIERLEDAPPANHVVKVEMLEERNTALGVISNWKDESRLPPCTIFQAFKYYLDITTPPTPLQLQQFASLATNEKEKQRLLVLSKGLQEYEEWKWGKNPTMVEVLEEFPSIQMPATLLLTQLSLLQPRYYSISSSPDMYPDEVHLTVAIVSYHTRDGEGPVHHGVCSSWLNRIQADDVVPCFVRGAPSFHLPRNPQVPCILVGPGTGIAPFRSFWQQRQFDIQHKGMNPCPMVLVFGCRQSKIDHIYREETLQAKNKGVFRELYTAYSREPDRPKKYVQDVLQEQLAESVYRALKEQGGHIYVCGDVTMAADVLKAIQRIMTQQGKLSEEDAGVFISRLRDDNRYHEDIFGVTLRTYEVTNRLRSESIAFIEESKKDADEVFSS
Sequence of sheep Cyclooxygenase-1 (Cox1), PTGS1 (gene 443551) (P05979 whole entry, looked up): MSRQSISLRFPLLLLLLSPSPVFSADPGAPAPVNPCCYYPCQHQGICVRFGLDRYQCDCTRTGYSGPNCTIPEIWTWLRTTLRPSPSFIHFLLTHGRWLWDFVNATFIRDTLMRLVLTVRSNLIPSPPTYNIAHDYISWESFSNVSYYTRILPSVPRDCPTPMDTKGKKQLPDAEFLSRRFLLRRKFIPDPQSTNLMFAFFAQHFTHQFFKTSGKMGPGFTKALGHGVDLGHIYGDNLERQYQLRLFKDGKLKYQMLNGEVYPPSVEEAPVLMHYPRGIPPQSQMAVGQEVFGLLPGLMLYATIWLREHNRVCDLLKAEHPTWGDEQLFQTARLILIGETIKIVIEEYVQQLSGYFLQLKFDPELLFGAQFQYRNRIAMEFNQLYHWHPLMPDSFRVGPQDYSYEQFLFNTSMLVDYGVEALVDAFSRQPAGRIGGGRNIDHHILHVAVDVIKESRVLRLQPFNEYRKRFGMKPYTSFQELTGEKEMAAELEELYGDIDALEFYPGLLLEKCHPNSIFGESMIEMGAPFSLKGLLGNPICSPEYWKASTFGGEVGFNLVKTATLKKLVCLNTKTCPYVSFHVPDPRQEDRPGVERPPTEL
Sequence of rat Adenylate Cyclase, Forskolin Stimulated, Adcy5 (gene 64532) (Q04400 whole entry, looked up): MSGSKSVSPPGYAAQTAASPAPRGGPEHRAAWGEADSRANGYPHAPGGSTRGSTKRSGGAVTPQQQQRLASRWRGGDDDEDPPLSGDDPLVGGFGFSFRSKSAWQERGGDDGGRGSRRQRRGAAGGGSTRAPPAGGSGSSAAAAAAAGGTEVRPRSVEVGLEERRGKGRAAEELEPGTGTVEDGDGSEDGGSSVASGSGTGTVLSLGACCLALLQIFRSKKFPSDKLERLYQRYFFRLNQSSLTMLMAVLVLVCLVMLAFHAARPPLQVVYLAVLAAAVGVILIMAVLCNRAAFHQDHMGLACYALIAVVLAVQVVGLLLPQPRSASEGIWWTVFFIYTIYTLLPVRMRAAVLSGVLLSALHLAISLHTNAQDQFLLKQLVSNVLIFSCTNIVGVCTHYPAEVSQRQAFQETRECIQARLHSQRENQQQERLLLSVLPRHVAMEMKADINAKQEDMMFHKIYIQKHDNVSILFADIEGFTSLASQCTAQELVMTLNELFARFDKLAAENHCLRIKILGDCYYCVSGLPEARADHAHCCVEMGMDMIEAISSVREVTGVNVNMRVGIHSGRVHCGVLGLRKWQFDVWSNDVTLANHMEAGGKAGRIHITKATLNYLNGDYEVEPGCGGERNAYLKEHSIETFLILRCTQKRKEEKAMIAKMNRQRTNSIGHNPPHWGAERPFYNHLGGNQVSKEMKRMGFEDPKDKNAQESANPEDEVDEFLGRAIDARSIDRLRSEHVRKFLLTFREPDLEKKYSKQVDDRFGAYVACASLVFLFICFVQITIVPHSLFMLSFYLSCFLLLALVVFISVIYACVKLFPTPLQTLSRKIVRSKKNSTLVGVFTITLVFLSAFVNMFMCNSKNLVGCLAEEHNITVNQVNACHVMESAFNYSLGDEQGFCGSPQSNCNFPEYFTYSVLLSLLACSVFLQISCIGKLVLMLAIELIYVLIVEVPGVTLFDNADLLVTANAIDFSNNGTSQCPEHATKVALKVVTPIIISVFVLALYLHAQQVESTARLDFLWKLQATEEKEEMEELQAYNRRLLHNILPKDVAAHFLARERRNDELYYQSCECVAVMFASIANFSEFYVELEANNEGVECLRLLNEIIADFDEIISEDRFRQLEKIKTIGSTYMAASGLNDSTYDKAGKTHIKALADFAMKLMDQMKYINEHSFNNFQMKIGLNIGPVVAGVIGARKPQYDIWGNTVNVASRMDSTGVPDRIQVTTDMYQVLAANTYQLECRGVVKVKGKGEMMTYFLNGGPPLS
Sequence of rat Catechol-O-Methyl Transferase (COMT), Comt (gene 24267) (P22734 whole entry, looked up): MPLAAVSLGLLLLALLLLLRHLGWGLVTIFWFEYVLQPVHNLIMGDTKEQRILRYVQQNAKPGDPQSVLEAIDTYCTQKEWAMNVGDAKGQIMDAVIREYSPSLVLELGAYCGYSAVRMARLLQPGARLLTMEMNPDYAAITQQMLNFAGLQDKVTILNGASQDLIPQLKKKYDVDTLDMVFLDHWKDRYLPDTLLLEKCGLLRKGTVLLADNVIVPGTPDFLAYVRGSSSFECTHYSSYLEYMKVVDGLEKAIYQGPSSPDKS

Take `CC(C)COC(=O)c1ccccc1C(=O)OCC(C)C`: the call in experiment [1] was inactive. With `ClCCOCCCl`, in [2], the outcome was inactive. In the case of `C=CCc1ccc2c(c1)OCO2`, the molecule was classed as inactive in [3]. As a reminder, the AC50 is the concentration giving half of the maximal activity seen. `O=[N+]([O-])C(Br)(CO)CO`: the AC50 is 21.3 µM (active) in [4], 35.2 µM (active) in experiment [5] and 35.6 µM (active) in experiment [6]. `CCOc1cccc(C2(N3CCN(c4ccccc4)CC3)CCC(C)CC2)c1` (configuration not stated): in [7], the concentration at half-maximal activity (AC50) was 4.53 µM (active).

With `CNC(=O)Oc1cccc2c1OC(C)(C)C2`, in [5], the AC50 is 0.464 µM (active). `CCCCOC(=O)c1ccccc1C(=O)OCc1ccccc1`: the result in experiment [3] was inactive. Take `Oc1ccc2ccc3cccc4ccc1c2c34`: the AC50 in experiment [8] is 25 µM (active); in experiment [7], 0.255 µM (active). With `CC(C)(C)OOC(=O)c1ccccc1`, the result in experiment [6] was inactive. As for `Nc1ccc([N+](=O)[O-])cc1`, the AC50 in experiment [7] is 36.3 µM (active). Take `CCCCCCCCOC(=O)c1ccc(C(=O)OCCCCCCCC)c(C(=O)OCCCCCCCC)c1`: the molecule was called inactive in [5]. As for `Cn1cc(-c2ccccc2)c(=O)c(-c2cccc(C(F)(F)F)c2)c1`, in experiment [1], the molecule was called inactive.

For `CN(C)c1ccc(C(=O)c2ccc(N(C)C)cc2)cc1`, the concentration at half-maximal activity (AC50) in [6] is 7.63 µM (active); in [2] it was 25.2 µM (active); in [1], 18.6 µM (active); in [7], 5.33 µM (active). Turning to `CO[C@@H]1[C@H](OC(=O)NC(=O)CCl)CC[C@]2(CO2)[C@H]1[C@@]1(C)O[C@@H]1CC=C(C)C`, the result in experiment [1] was inactive.

Take `c1ccc(NNc2ccccc2)cc1`: in [2], the AC50 is 2.46 µM (active). With `CCC[CH2][Sn]([Cl])([CH2]CCC)[CH2]CCC`, the AC50 in experiment [4] is 41 µM (active); in experiment [9], 18.2 µM (active); in experiment [10], 9.14 µM (active). Turning to `COP(=S)(OC)SCN1C(=O)c2ccccc2C1=O`, the call in [5] and in [6] was inactive. The AC50 in experiment [3] was 3.44 µM (active).
